In paper PMC6792352, “Limited Chemical Structural Diversity Found to Modulate Thyroid Hormone Receptor in the Tox21 Chemical Library” (Environmental Health Perspectives, 2019):
Structures can show the parent of a compound that is named as a salt.

These compounds were tested on thyroid hormone receptor (endogenous TRα and TRβ). Details: read-out: Average AC50 (uM) GH3-TRE-Antag, antagonist mode, 1 nM T3, no GH3 cytotoxicity hit.
Design: species or system GH3-TRE-Luc (rat pituitary); GH3-TRE-Luc luciferase reporter, antagonist mode against 1 nM T3, loss of signal, qHTS

Compound	AC50 [µM]
CCCCCCOc1ccc(N)cc1 [4-Hexyloxyaniline]	59.8
CCC(C)COC(=O)CC(C)C (centres unmarked) [2-Methylbutyl isovalerate]	71.8
OC[C@H](Cc1cccc(O)c1)[C@H](CO)Cc1cccc(O)c1 [(-)-Enterodiol]	> 90
CC(C)C(C(=O)OC(C#N)c1cccc(Oc2ccccc2)c1)c1ccc(Cl)cc1 (centres unmarked) [Fenvalerate]	37.1
CC1=CC[C@H](C(C)C)C=C1 [(R)-alpha-Phellandrene]	54.5
C[C@H](CN1CCCC1)C(=O)c1ccc(C(F)(F)F)cc1 [Lanperisone hydrochloride]	31.4
CC(C)(C)NCC(O)COc1ccc(NC(=O)NC2CCCCC2)cc1 (centres unmarked) [Talinolol]	26.4
CCCCC[C@H](O)/C=C/[C@H]1[C@H](O)CC(=O)[C@@H]1C/C=C\CCCC(=O)O [Dinoprostone]	4.68
Oc1ccc2c(c1)OCO2 [Sesamol]	> 90
C(COCC1CO1)OCC1CO1 (centres unmarked) [Ethylene glycol diglycidyl ether]	38
CC(C)(C)NC(=O)[C@H]1CC[C@H]2[C@@H]3CC[C@H]4NC(=O)C=C[C@]4(C)[C@H]3CC[C@]12C [Finasteride]	> 20
C=CCOC(Cn1ccnc1)c1ccc(Cl)cc1Cl (centres unmarked) [Imazalil sulfate]	28.4
C=C1C[C@@H]2[C@H](CC[C@]3(C)C(=O)CC[C@@H]23)[C@@]2(C)C=CC(=O)C=C12 [Exemestane]	34.6
O=Cc1ccc(Cl)c([N+](=O)[O-])c1 [4-Chloro-3-nitrobenzaldehyde]	68.3
